# Screening results as filed in PubChem BioAssay.
# 3T3 cytotox: kills NIH 3T3 cells; NIH 3T3 viability, CellTiter-Glo ATP luminescence, 48-72 h; Potency, µM (doses to about 96.7 µM), for inactives: at the highest dose activity change, negative = cytotoxicity, hits mostly inhibitors; hit rate 4.3% among 94,000; AID 1345082; note: nearly all actives have a fitted effect of over 55% in size
#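 Cytotoxicity is measured as loss of cellular ATP: NIH 3T3 cells (400/well) are exposed to compound for 48 or 72 hr at 37 °C, then CellTiter-Glo luminescence is imaged after 10 min at room temperature.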
# NPR1 antag: blocks ANP-stimulated signaling of human Npr1 receptor; P16066; HEK293 hNpr1 GloSensor cGMP, ANP-stimulated luminescence; Potency, µM (titrated, usually from 46.3 µM), without a hit: at the highest dose activity change, negative = inhibition, hits mostly inhibitors; hit rate 1.6% among 76,000; AID 1347048; calls by dose curve; note: nearly all actives have a fitted effect of over 60% in size
# Target sequence (P16066 whole entry, looked up): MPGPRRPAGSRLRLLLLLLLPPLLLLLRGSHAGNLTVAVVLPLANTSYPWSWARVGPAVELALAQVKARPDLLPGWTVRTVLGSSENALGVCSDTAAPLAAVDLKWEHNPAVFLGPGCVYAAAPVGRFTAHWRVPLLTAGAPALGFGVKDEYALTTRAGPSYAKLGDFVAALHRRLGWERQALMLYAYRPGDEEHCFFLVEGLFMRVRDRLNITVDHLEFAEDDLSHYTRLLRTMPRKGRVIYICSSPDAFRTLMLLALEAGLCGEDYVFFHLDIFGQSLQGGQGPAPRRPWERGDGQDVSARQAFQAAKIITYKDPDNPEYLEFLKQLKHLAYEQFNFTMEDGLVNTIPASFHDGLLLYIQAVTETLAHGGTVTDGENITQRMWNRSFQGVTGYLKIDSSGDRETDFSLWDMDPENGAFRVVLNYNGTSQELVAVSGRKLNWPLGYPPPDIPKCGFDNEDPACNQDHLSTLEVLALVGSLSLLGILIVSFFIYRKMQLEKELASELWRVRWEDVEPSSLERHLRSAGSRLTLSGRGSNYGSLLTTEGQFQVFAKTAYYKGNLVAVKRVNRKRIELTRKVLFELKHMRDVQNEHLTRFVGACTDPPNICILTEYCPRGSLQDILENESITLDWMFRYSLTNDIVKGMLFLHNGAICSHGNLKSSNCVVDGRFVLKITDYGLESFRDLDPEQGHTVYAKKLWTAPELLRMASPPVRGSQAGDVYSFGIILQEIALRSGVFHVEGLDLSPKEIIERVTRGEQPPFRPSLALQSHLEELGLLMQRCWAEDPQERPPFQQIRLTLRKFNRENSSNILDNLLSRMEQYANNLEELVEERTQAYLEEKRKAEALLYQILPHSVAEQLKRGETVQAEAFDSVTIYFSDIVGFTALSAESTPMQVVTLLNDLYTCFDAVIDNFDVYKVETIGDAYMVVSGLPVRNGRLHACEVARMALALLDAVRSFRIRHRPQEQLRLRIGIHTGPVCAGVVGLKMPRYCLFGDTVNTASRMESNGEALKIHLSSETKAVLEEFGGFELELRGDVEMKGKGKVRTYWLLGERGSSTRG
#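 Compound pre-incubated 30 min at room temperature on GloSensor-loaded HEK293 cells stably carrying hNpr1 and the pGS-40F cGMP biosensor. Stimulation uses hNppA at 0.1 nM final; luminescence is taken at baseline and 20 min post-agonist.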
# HEK cytotox: kills HEK 293 cells; HEK 293 viability, ATP luminescence (CellTiter-Glo), 48-72 h; hit rate 6.6% among 94,000; Potency, µM (doses to about 115 µM), for the others: top-dose activity change, negative = cytotoxicity, most hits filed as inhibitors; note: nearly all actives have a fitted effect of over 60% in size
#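 HEK 293 seeded at 250 cells/well receive compound via pintool. After 48 or 72 hr at 37 degree Celsius, 5% CO2 and 95% humidity, CellTiter-Glo is dispensed and luminescence read following 10 min at room temperature.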
# Luciferase inh: inhibitors of firefly (Photinus pyralis) luciferase. Potency, µM (doses to about 115 µM), hits mostly inhibitors. purified P. pyralis luciferase, luminescence, biochemical. P08659. hit rate 2.5% among 76,000. AID 1347043; note: nearly all actives have a fitted effect of over 65% in size
#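 FLuc 10nM, D-luciferin 10uM, ATP 10uM, Mg acetate 10mM, Tris acetate pH 7.5, Tween/BSA; cpd qHTS; enzyme added last; CCD luminescence.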
# * hit, by the source's call; i = inactive; u = inconclusive; x = not tested or not shown; [ ] = remark or other dose. A selection: hits, their analogues and other compounds. The true share with any hit is near 11%. Unless noted, calls come from the whole dose curve; as a rule, active = well fitted curve in the direction sought with a large enough effect; inconclusive = small, poorly fitted or top-dose-only effect, or another doubt; inactive = no such curve, though single readings can be large; an effect the other way counts as inactive or inconclusive. % is set by controls: 0 for no effect and ±100 for the full control effect; potency is the fitted concentration of half-maximal effect.
SMILES,3T3 cytotox,NPR1 antag,HEK cytotox,Luciferase inh
CCC(CC)c1cc([C@H]2CN3CC[C@H]2C[C@@H]3COC(=O)Nc2ccc(C(C)(C)C)cc2)nc(-c2ccncc2)n1,5µM*,-24%,7.1µM*,u
Cn1nc(C2CCCCC2)cc1[C@H]1CN2CC[C@H]1C[C@@H]2CN,u,1%[70.6 µM],100µM*,i
Cc1ccccc1-c1ccc2n(c1=O)C[C@H]1C[C@@H]2CN(C(=O)c2cnccn2)C1,-1%[174 µM],1%[70.6 µM],89µM*,i
COc1cc2c(cc1OCc1ccccc1)N(C(=O)C1CCC(C)CC1)CC21CCN(C)CC1 (stereo unspecified),20µM*,-3%,28µM*,i
COc1cc2c(cc1OCc1ccccc1)N(C(=O)c1ccc3[nH]ccc3c1)CC21CCN(C)CC1,22µM*,-2%,35µM*,i
COc1cc2c(cc1OC1CCCC1)NC(=O)C21CCN(c2cnccn2)CC1,u,-16%[70.6 µM],89µM*,i
COc1cc2c(cc1Oc1ccccc1)NC(=O)C21CCN(Cc2nccn2C)CC1,u,1%[70.6 µM],100µM*,i
CCOC(=O)CCNC(=O)N1[C@H]2CC[C@@H]1c1cnc(-c3ccc(F)cc3)nc1C2,-21%,x,u,x
COc1cc2c(cc1Oc1ccccc1)NC(=O)C21CCN(Cc2cccnc2)CC1,u,-22%[70.6 µM],89µM*,i
COc1ccc(-c2cc([C@H]3CN4CC[C@H]3C[C@@H]4CNC(=O)NCc3ccccc3)n(C)n2)cc1,u,-3%,u,i
O=C(c1ccccc1)N1C[C@@H]2C[C@H](C1)c1ccc(-c3ccc(Cl)cc3)c(=O)n1C2,63µM*,-15%[70.6 µM],u,i
COc1cc2c(cc1CCc1ccccc1)N(C(=O)COc1ccccc1)CC21CCN(C(C)=O)CC1,u,-2%,-25%,i
Cc1nc(-c2ccc(C(F)(F)F)cc2)cc([C@H]2CN3CC[C@H]2C[C@@H]3CNC(=O)C2CC2)n1,u,3%,u,i
O=C(NC1CC1)[C@H]1CN2CCC1C[C@@H]2Cn1cc(CSc2ccccc2)nn1 (stereo partly specified),-13%[174 µM],-1%[70.6 µM],-13%[172 µM],i
CC(=O)c1ccc(NC(=O)NC[C@H]2C[C@@H]3CCN2C[C@@H]3c2cc(-c3ccco3)nc(C)n2)cc1,u,6%,79µM*,i
COc1cc2c(cc1OCc1ccccc1)N(C(=O)c1cc3ccccc3[nH]1)CC21CCN(C)CC1,22µM*,-1%,20µM*,i
Cc1nc(-c2ccc(N(C)C)cc2)cc([C@H]2CN3CC[C@H]2C[C@@H]3CNC(=O)N2CCOCC2)n1,u,0%,u,i
Cn1cccc1CN1CCC2(CC1)C(=O)Nc1ccccc12,-14%[138 µM],x,u,x
CCc1cnc(N2CCC3(CC2)C(=O)Nc2cc(OC4CCCC4)c(OC)cc23)nc1,u,-1%[70.6 µM],79µM*,i
O=C(c1ccccc1)N1C[C@@H]2C[C@H](C1)c1c(/C=C/c3ccc(Cl)cc3)ccc(=O)n1C2,u,1%[70.6 µM],89µM*,i
CCC(CC)c1cc([C@H]2CN3CC[C@H]2C[C@@H]3CNC(=O)c2ccc(N(C)C)cc2)nc(-c2ccncc2)n1,u,-22%,20µM*,i
COc1cc2c(cc1OCc1ccccc1)N(C(=O)c1ccnn1C)CC21CCN(C)CC1,u,0%,u,i
Cc1nc(-c2ccc(N(C)C)cc2)cc([C@H]2CN3CC[C@H]2C[C@@H]3COC(=O)Nc2ccc(C(C)C)cc2)n1,3.5µM*,u,3.5µM*,u
Cc1ccc(-n2cccc2CC(=O)N2CCN(C3CCN(C)CC3)CC2)cc1,-17%,0%,-25%,i
CCN1CCCCC12Cc1ccccc1CN(C(=O)Cc1ccc(O)cc1)C2 (stereo unspecified),-7%,x,-11%,x
SMILES,3T3 cytotox,NPR1 antag,HEK cytotox,Luciferase inh
Cn1cc(CN2CCN3C(=O)N(Cc4ccccn4)C[C@H]3C2)cn1,i,4%[70.6 µM],i,i
COc1cc2c(cc1OCc1ccccc1)N(C(=O)c1cccc3[nH]ccc13)CC21CCN(C)CC1,20µM*,1%,u,i
CCCNC(=O)OC[C@H]1C[C@@H]2CCN1C[C@@H]2c1cc(-c2ccc(F)cc2)nn1C,u,-9%[70.6 µM],u,i
CN1CCN(C(=O)Cc2c[nH]c3ncc(-c4ccccc4F)cc23)CC1,u,3%[70.6 µM],-9%[172 µM],u
CCN1CCCN(C(=O)Cc2ccccc2)CC12CCOCC2,-20%,x,-3%,x
CCOC(=O)[C@H]1CN(C(=O)OCc2ccccc2)[C@]2(C)C(=O)N(CC3CC3)c3ccccc3[C@H]12,u,x,35µM*,x
COc1cc2c(cc1CCc1ccccc1)N(C(=O)c1ccnn1C)CC21CCN(C(C)=O)CC1,u,2%,u,i
COc1cc2c(cc1OC1CCCC1)NC(=O)C21CCN(c2nc(C)cc(C)n2)CC1,u,-8%[70.6 µM],89µM*,i
COc1cc2c(cc1OC1CCCC1)NC(=O)C21CCN(Cc2nccs2)CC1,u,-4%[70.6 µM],100µM*,i
CCOC(=O)[C@H]1CN(C(=O)Cc2ccccc2)[C@]2(C)C(=O)N(CCOC(C)=O)c3ccccc3[C@H]12,-22%[46.1 µM],x,u,x
CNCc1cn(C[C@H]2CC3CCN2C[C@@H]3C(=O)N(C)C)nn1 (stereo partly specified),0%[174 µM],7%[70.6 µM],1%[172 µM],i
Cc1nc(-c2cccs2)cc([C@H]2CN3CC[C@H]2C[C@@H]3CNC(=O)c2ccc(C(F)(F)F)cc2)n1,u,-5%,u,i
Nc1ncccc1CN1C[C@H](c2ccc3c(c2)OCO3)[C@@H]2[C@H]1C1CCN2CC1,-9%,-1%,0%,i
O=S(=O)(NC[C@H]1C[C@@H]2CCN1C[C@@H]2CN1CCCCC1)c1ccccc1,-16%[174 µM],8%[70.6 µM],u,i
Cn1nc(-c2ccc3ccccc3c2)cc1[C@H]1CN2CC[C@H]1C[C@@H]2COC(=O)Nc1cccc(C(F)(F)F)c1,u,4%,79µM*,i
O=C1CS(=O)(=O)C2(CCNCC2)N1c1ccccc1,i,0%,-15%,i
CC(C)c1ccc(NC(=O)OC[C@H]2C[C@@H]3CCN2C[C@@H]3c2cc(C3CCCC3)nc(-c3ccncc3)n2)cc1,4.5µM*,-24%,3.5µM*,u
COCCNC(=O)[C@H]1CN2CC[C@H]1C[C@@H]2Cn1cc(CN(C)C)nn1,-10%[174 µM],0%[70.6 µM],1%[172 µM],i
O=C(Cc1ccccc1)N1CCCN(CCn2nc3n(c2=O)CCCC3)CC1,-9%,x,-7%,x
CN1CCN(C(=O)Cc2c[nH]c3ncc(-c4cccc(O)c4)cc23)CC1,89µM*,4%[70.6 µM],-7%[172 µM],u
O=C(Nc1ccccc1)OC[C@H]1C[C@@H]2CCN1C[C@@H]2c1cc(C2CCCC2)nc(-c2ccncc2)n1,7.9µM*,u,4µM*,u
CC(C)CN1Cc2ccccc2-n2ccnc2C12CCN(C(=O)c1ccn[nH]1)CC2,-26%,-15%,40µM*,i
